Here are results for 14 compounds from PubChem BioAssay (NCI).

Among the test systems are DU-145 prostate; K-562 leukemia; MALME-3M melanoma; RXF 393 renal; SF-268 CNS; SF-295 CNS; SF-539 CNS; UACC-257 melanoma; M14 melanoma; MDA-MB-231 breast.
Common to all, as to assay: NCI-60 one-dose screen, 48 h (100 = growth as untreated, 0 = no growth, -100 = all killed)
What all share (settings): 10 µM unless noted

Values joined by “and” are separate entries in the source; they are usually repeats but may differ in a detail not shown here. Equal entries are not always repeated. About 83,000 compounds went through this panel and 20% of them were active in at least one assay; those are over-represented in the sample as a whole.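 Interpretation: 100, growth as untreated; towards 0, rising growth inhibition; 0, no net growth; 0 to -100, cell death. Compounds scoring below 10 were considered active.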 Values without a mark were called inactive. Active and inactive are the calls of the source.

On to `Brc1ccc(SSc2ccc(Br)cc2)cc1`, for which the growth in the test on DU-145 prostate is 93.6%; in the test on K-562 leukemia, 89.9%; in the test on MALME-3M melanoma it was 74.8%; with RXF 393 renal, 74.6%; with SF-268 CNS, 58.9%; in the test on SF-295 CNS it was 52.2%. For the same compound, the growth in the test on SF-539 CNS was 56.1%; in the test on UACC-257 melanoma it was 97.7%; with M14 melanoma, 68.7%.

With `N#CC(C#N)N=Nc1cc(Cl)ccc1Cl`, the growth is 111% with DU-145 prostate; 95.3% with K-562 leukemia; 91.7% in the test with MDA-MB-231 breast; 115% in the test with RXF 393 renal; 95% in the test on SF-268 CNS; 99.8% in the test on SF-539 CNS. Moreover, the growth in the test with UACC-257 melanoma was 92%.

As for `Cn1cnc([N+](=O)[O-])c1Sc1ncn[nH]1`, the growth in the test with DU-145 prostate is 108%; in the test on K-562 leukemia, 137%; in the test with MALME-3M melanoma it was 91.6%; in the test on MDA-MB-231 breast, 106%; in the test on RXF 393 renal, 26.1%; in the test with SF-268 CNS, 106%. Moreover, the growth in the test with SF-295 CNS is 116%; in the test with SF-539 CNS, 103%; in the test on UACC-257 melanoma it was 4.36% (active); in the test on M14 melanoma, 95.9%.

As for `ClCCOCCOc1ccc(C2CCCCC2)cc1`, the growth in the test with DU-145 prostate was 102%; in the test with K-562 leukemia it was 118%; in the test on MDA-MB-231 breast it was 103%; in the test on RXF 393 renal, 101%; in the test with SF-268 CNS, 109%; with SF-295 CNS, 97.1%. Further, the growth with SF-539 CNS was 102%; in the test on UACC-257 melanoma it was 91.2%.

For `CC(=O)OC(C)C(=O)NCC(C)O` (configuration not stated), the growth in the test on DU-145 prostate was 104%; in the test with K-562 leukemia, 97.9%; in the test with MALME-3M melanoma it was 108%; in the test with MDA-MB-231 breast it was 124%; in the test on RXF 393 renal it was 113%; in the test with SF-268 CNS it was 100%. The growth with SF-539 CNS was 102%; with UACC-257 melanoma, 108%; with M14 melanoma, 97.8%.

For `O=C1C=C(Nc2ccccc2)c2ccccc2C1=O`, the growth with DU-145 prostate was 21.2% and 97.3%; with K-562 leukemia it was 54.7% and 98.7%; in the test with MALME-3M melanoma, 70.1% and 71%; with MDA-MB-231 breast, 69.1% and 59.7%; in the test with RXF 393 renal, 96.7%; with SF-268 CNS, 80.3% and 92.8%. Besides, the growth is 61.1% and 105% in the test on SF-295 CNS; 44.4% and 105% in the test with SF-539 CNS; 88.7% and 97.9% in the test on UACC-257 melanoma; 47% and 107% with M14 melanoma.

On to `COc1cc(C(O)C2C(=O)OCC2C2(c3ccc4c(c3)OCO4)SCCCS2)cc(OC)c1OC` (configuration not stated), for which the growth is 103% in the test with DU-145 prostate; 97.7% in the test with K-562 leukemia; 91.1% in the test on MALME-3M melanoma; 95.3% in the test on MDA-MB-231 breast; 101% in the test on RXF 393 renal; 94.3% in the test with SF-268 CNS. Further, the growth with SF-295 CNS was 92.9%; in the test on SF-539 CNS it was 102%; in the test on UACC-257 melanoma it was 104%; in the test on M14 melanoma it was 96.8%.

As to `O=CN1CCCCC1`, the growth in the test with DU-145 prostate is 114%; with K-562 leukemia, 104%; in the test on MALME-3M melanoma it was 103%; in the test on MDA-MB-231 breast, 104%; in the test on SF-268 CNS, 105%; in the test on SF-295 CNS it was 97.8%. The growth with SF-539 CNS was 99.8%; with UACC-257 melanoma it was 104%.

As to `CCOC(=O)c1c(C)cc(=O)oc1C`, the growth in the test on DU-145 prostate was 114%; in the test with K-562 leukemia, 89%; in the test with MALME-3M melanoma, 87.7%; with MDA-MB-231 breast, 96.3%; in the test on RXF 393 renal it was 109%; in the test on SF-268 CNS it was 106%. For the same compound, the growth with SF-539 CNS is 107%; in the test with UACC-257 melanoma, 101%; in the test with M14 melanoma, 98%.

Consider `CN1CNC(=O)NC1`, for which the growth with DU-145 prostate is 118% and 106%; with K-562 leukemia, 112% and 86%; with MALME-3M melanoma, 120% and 96%; with MDA-MB-231 breast, 119% and 102%; in the test on RXF 393 renal, 102% and 106%; in the test on SF-268 CNS, 111% and 103%. The growth is 96.5% and 104% in the test on SF-295 CNS; 111% and 98.4% in the test with SF-539 CNS; 111% and 86.9% with UACC-257 melanoma; 97.2% and 106% with M14 melanoma.

On to `O=C(O)CCCl`, for which the growth is 114% in the test on DU-145 prostate; 111% with K-562 leukemia; 115% with MALME-3M melanoma; 125% in the test with MDA-MB-231 breast; 103% in the test with RXF 393 renal; 108% in the test with SF-268 CNS. Also, the results for the growth with SF-539 CNS, in the test with UACC-257 melanoma and with M14 melanoma were 99.8%, 111% and 129%, respectively.

For the compound `Oc1ccc(Cc2ccccc2Cl)c(O)c1`, the growth with K-562 leukemia is 91.5%; in the test with MDA-MB-231 breast, 71.7%; with RXF 393 renal, 83.9%; in the test on SF-539 CNS, 93.9%; with UACC-257 melanoma it was 93.2%.

In the case of `Nc1ncnc2c1ncn2C1OC(COP(=O)(O)O)C(O)C1O` (configuration not stated), the growth in the test on DU-145 prostate is 120%; with K-562 leukemia, 119%; in the test on MDA-MB-231 breast, 102%; in the test on RXF 393 renal, 131%; with SF-268 CNS it was 126%; in the test with SF-539 CNS it was 105%. Further, the growth with UACC-257 melanoma is 110%; with M14 melanoma, 111%.

In the case of `NC(Cc1c[nH]c2ccccc12)C(=O)O` (configuration not stated), the growth is 103% and 113% in the test with DU-145 prostate; 136% and 101% in the test with K-562 leukemia; 118% and 96.3% in the test on MALME-3M melanoma; 104% and 97.1% in the test with MDA-MB-231 breast; 91.4% and 103% in the test with RXF 393 renal; 105% and 101% with SF-268 CNS. The growth with SF-295 CNS is 99.4% and 102%; in the test with SF-539 CNS, 93.8% and 96.8%; in the test on UACC-257 melanoma it was 66.9% and 94%; with M14 melanoma, 93.2% and 98.4%.
